# The supplement of paper PMC7393113
# ± gives the standard deviation of the averaged measurements.
# System: iBMDM (immortalised mouse bone-marrow-derived macrophages), LPS-stimulated
# Experiment: mitochondrial superoxide (MitoSOX fluorescence) fold increase over unstimulated control; higher = more LPS-induced mitochondrial ROS (less inhibition)
# Conditions: inhibitor concentration: 500 nM, LPS: 100 ng/ml
# Summary of the method: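 Immortalised mouse bone-marrow-derived macrophages in black 96-well plates were kept in phenol-red-free 1% FCS/DMEM for 20 h, pretreated 30 min with kinase inhibitors (500 nM), loaded with 1 μM MitoSox for 10 min and then given LPS (100 ng/ml). Fluorescence at excitation/emission 510/580 nm was read on a ClarioStar plate reader every 60 min for 4 h, with wells in triplicate. Mitochondrial superoxide is given as fold induction over untreated macrophages, averaged across replicates.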
compound,measurement,setting,value
CCS(=O)(=O)c1cccc(-c2cc(C(=O)NC3CCN(C)CC3)c(C)c3[nH]c4ncc(C)cc4c23)c1,mitochondrial superoxide,time after LPS: 1 h,1.31 ± 0.05
same,mitochondrial superoxide,time after LPS: 2 h,1.48 ± 0.079
same,mitochondrial superoxide,time after LPS: 4 h,1.64 ± 0.098
CO[C@H]1C[C@@H]2CC[C@@H](C)[C@@](O)(O2)C(=O)C(=O)N2CCCC[C@H]2C(=O)O[C@H]([C@H](C)C[C@@H]2CC[C@@H](OC(=O)C(C)(CO)CO)[C@H](OC)C2)CC(=O)[C@H](C)/C=C(\C)[C@@H](O)[C@@H](OC)C(=O)[C@H](C)C[C@H](C)/C=C/C=C/C=C/1C,mitochondrial superoxide,time after LPS: 1 h,1.55 ± 0.051
same,mitochondrial superoxide,time after LPS: 2 h,1.65 ± 0.098
same,mitochondrial superoxide,time after LPS: 4 h,1.75 ± 0.089
COc1cc2ncc(-c3ccccc3)nc2cc1OC [Tyrphostin AG 1296],mitochondrial superoxide,time after LPS: 1 h,1.469 ± 0.014
same,mitochondrial superoxide,time after LPS: 2 h,1.47 ± 0.017
same,mitochondrial superoxide,time after LPS: 4 h,1.58 ± 0.021
CCC(=O)N1CCN(c2ccc(-n3c(=O)ccc4cnc5ccc(-c6cnc7ccccc7c6)cc5c43)cc2C(F)(F)F)CC1 [Torin 1],mitochondrial superoxide,time after LPS: 1 h,1.14 ± 0.024
same,mitochondrial superoxide,time after LPS: 2 h,1.24 ± 0.033
same,mitochondrial superoxide,time after LPS: 4 h,1.35 ± 0.044
COc1cc(N2CCC(N)CC2)ccc1Nc1ncc(Cl)c(-c2c[nH]c3ccccc23)n1,mitochondrial superoxide,time after LPS: 1 h,1.21 ± 0.018
same,mitochondrial superoxide,time after LPS: 2 h,1.27 ± 0.025
same,mitochondrial superoxide,time after LPS: 4 h,1.36 ± 0.057
C=CC(=O)Nc1cccc(Nc2nc(Nc3ccc(OCCOC)cc3)ncc2F)c1,mitochondrial superoxide,time after LPS: 1 h,1.17 ± 0.03
same,mitochondrial superoxide,time after LPS: 2 h,1.24 ± 0.072
same,mitochondrial superoxide,time after LPS: 4 h,1.29 ± 0.019
Cc1cc(Nc2cc(N3CCN(C)CC3)nc(/C=C/c3ccccc3)n2)n[nH]1,mitochondrial superoxide,time after LPS: 1 h,1.19 ± 0.044
same,mitochondrial superoxide,time after LPS: 2 h,1.21 ± 0.011
same,mitochondrial superoxide,time after LPS: 4 h,1.32 ± 0.03
O=C1c2ccccc2-c2n[nH]c3cccc1c23,mitochondrial superoxide,time after LPS: 1 h,1.12 ± 0.027
same,mitochondrial superoxide,time after LPS: 2 h,1.2 ± 0.15
same,mitochondrial superoxide,time after LPS: 4 h,1.3 ± 0.13
COc1cc2c(Oc3ccc(NC(=O)C4(C(=O)Nc5ccc(F)cc5)CC4)cc3F)ccnc2cc1OCCCN1CCOCC1,mitochondrial superoxide,time after LPS: 1 h,1.25 ± 0.022
same,mitochondrial superoxide,time after LPS: 2 h,1.35 ± 0.034
same,mitochondrial superoxide,time after LPS: 4 h,1.48 ± 0.03
COc1ccc(-c2ccc3ncc4c(c3c2)n(-c2ccc(N3CCNCC3)c(C(F)(F)F)c2)c(=O)n4C)cn1,mitochondrial superoxide,time after LPS: 1 h,1.1 ± 0.041
same,mitochondrial superoxide,time after LPS: 2 h,1.27 ± 0.078
same,mitochondrial superoxide,time after LPS: 4 h,1.49 ± 0.077
Nc1nc(N)c2nc(-c3cccc(O)c3)c(-c3cccc(O)c3)nc2n1,mitochondrial superoxide,time after LPS: 1 h,1.18 ± 0.049
same,mitochondrial superoxide,time after LPS: 2 h,1.23 ± 0.1
same,mitochondrial superoxide,time after LPS: 4 h,1.4 ± 0.12
O=c1cc(N2CCOCC2)oc2c(-c3ccccc3)cccc12,mitochondrial superoxide,time after LPS: 1 h,1.36 ± 0.075
same,mitochondrial superoxide,time after LPS: 2 h,1.41 ± 0.086
same,mitochondrial superoxide,time after LPS: 4 h,1.52 ± 0.035
O=C(NC1CCNCC1)c1n[nH]cc1NC(=O)c1c(Cl)cccc1Cl,mitochondrial superoxide,time after LPS: 1 h,1.13 ± 0.061
same,mitochondrial superoxide,time after LPS: 2 h,1.15 ± 0.041
same,mitochondrial superoxide,time after LPS: 4 h,1.3 ± 0.018
Cc1ccc(C(=O)Nc2ccc(CN3CCN(C)CC3)c(C(F)(F)F)c2)cc1C#Cc1cnc2[nH]ncc2c1,mitochondrial superoxide,time after LPS: 1 h,1.42 ± 0.049
same,mitochondrial superoxide,time after LPS: 2 h,1.53 ± 0.032
same,mitochondrial superoxide,time after LPS: 4 h,1.75 ± 0.062
CN1CCN(c2nc(C3=C(c4c[nH]c5ccccc45)C(=O)NC3=O)c3ccccc3n2)CC1 [Sotrastaurin],mitochondrial superoxide,time after LPS: 1 h,1.41 ± 0.015
same,mitochondrial superoxide,time after LPS: 2 h,1.55 ± 0.039
same,mitochondrial superoxide,time after LPS: 4 h,1.749 ± 0.012
Cc1cnc(Nc2ccc(OCCN3CCCC3)cc2)nc1Nc1cccc(S(=O)(=O)NC(C)(C)C)c1,mitochondrial superoxide,time after LPS: 1 h,1.18 ± 0.14
same,mitochondrial superoxide,time after LPS: 2 h,1.33 ± 0.21
same,mitochondrial superoxide,time after LPS: 4 h,1.42 ± 0.22
N#Cc1c(Oc2ccc(F)c(NC(=O)Cc3cccc(C(F)(F)F)c3)c2)ccc2nc(NC(=O)C3CC3)sc12,mitochondrial superoxide,time after LPS: 1 h,1.35 ± 0.087
same,mitochondrial superoxide,time after LPS: 2 h,1.49 ± 0.076
same,mitochondrial superoxide,time after LPS: 4 h,1.66 ± 0.076
Cc1cc(Nc2cc(CN3CCOCC3)c3nc(C)c(Cc4ccc(Cl)cc4F)n3n2)n[nH]1,mitochondrial superoxide,time after LPS: 1 h,1.16 ± 0.062
same,mitochondrial superoxide,time after LPS: 2 h,1.23 ± 0.048
same,mitochondrial superoxide,time after LPS: 4 h,1.38 ± 0.035
Cc1[nH]c(/C=C2\C(=O)Nc3ccc(S(=O)(=O)Cc4c(Cl)cccc4Cl)cc32)c(C)c1C(=O)N1CCC[C@@H]1CN1CCCC1,mitochondrial superoxide,time after LPS: 1 h,1.56 ± 0.039
same,mitochondrial superoxide,time after LPS: 2 h,1.61 ± 0.027
same,mitochondrial superoxide,time after LPS: 4 h,1.77 ± 0.028
Oc1ccc(-c2nc(-c3ccc(F)cc3)c(-c3ccncc3)[nH]2)cc1,mitochondrial superoxide,time after LPS: 1 h,1.32 ± 0.13
same,mitochondrial superoxide,time after LPS: 2 h,1.41 ± 0.13
same,mitochondrial superoxide,time after LPS: 4 h,1.57 ± 0.12
COc1ccc(COc2cc3oc(=O)c4cc(C(C)O)ccc4c3cc2OC)cc1 (stereo unspecified) [Palomid 529 (P529)],mitochondrial superoxide,time after LPS: 1 h,1.1 ± 0.049
same,mitochondrial superoxide,time after LPS: 2 h,1.25 ± 0.08
same,mitochondrial superoxide,time after LPS: 4 h,1.41 ± 0.05
COc1cc2c(Nc3ccc(NC(=O)c4ccccc4)cc3)ncnc2cc1OCCCN1CCOCC1,mitochondrial superoxide,time after LPS: 1 h,1.34 ± 0.06
same,mitochondrial superoxide,time after LPS: 2 h,1.44 ± 0.069
same,mitochondrial superoxide,time after LPS: 4 h,1.52 ± 0.037
COc1cc2ncnc(Oc3cccc(NC(=O)Nc4cc(C(C)(C)C(F)(F)F)on4)c3)c2cc1OC,mitochondrial superoxide,time after LPS: 1 h,1.36 ± 0.027
same,mitochondrial superoxide,time after LPS: 2 h,1.562 ± 0.0063
same,mitochondrial superoxide,time after LPS: 4 h,1.59 ± 0.025
Cc1ccccc1CN1C2=NCCN2C(=O)C2=C1CCN(Cc1ccccc1)C2,mitochondrial superoxide,time after LPS: 1 h,1.16 ± 0.042
same,mitochondrial superoxide,time after LPS: 2 h,1.27 ± 0.036
same,mitochondrial superoxide,time after LPS: 4 h,1.34 ± 0.13
O=C(Nc1c[nH]nc1-c1nc2ccc(CN3CCOCC3)cc2[nH]1)NC1CC1,mitochondrial superoxide,time after LPS: 1 h,1.34 ± 0.02
same,mitochondrial superoxide,time after LPS: 2 h,1.42 ± 0.033
same,mitochondrial superoxide,time after LPS: 4 h,1.51 ± 0.036
Cc1c(Cn2c(C)nc3c(C(=O)O)cc(N4CCOCC4)cc32)cccc1C(F)(F)F,mitochondrial superoxide,time after LPS: 1 h,1.394 ± 0.013
same,mitochondrial superoxide,time after LPS: 2 h,1.502 ± 0.0056
same,mitochondrial superoxide,time after LPS: 4 h,1.61 ± 0.048
CC(C)(C)NS(=O)(=O)c1cncc(-c2cc(F)c3nc(N)nn3c2)c1,mitochondrial superoxide,time after LPS: 1 h,1.09 ± 0.021
same,mitochondrial superoxide,time after LPS: 2 h,1.18 ± 0.038
same,mitochondrial superoxide,time after LPS: 4 h,1.31 ± 0.064
Nc1nc(Nc2ccc(S(N)(=O)=O)cc2)nn1C(=O)c1c(F)cccc1F,mitochondrial superoxide,time after LPS: 1 h,1.15 ± 0.04
same,mitochondrial superoxide,time after LPS: 2 h,1.13 ± 0.027
same,mitochondrial superoxide,time after LPS: 4 h,1.11 ± 0.021
CC(=O)c1c(C)c2cnc(Nc3ccc(N4CCNCC4)cn3)nc2n(C2CCCC2)c1=O,mitochondrial superoxide,time after LPS: 1 h,1.45 ± 0.032
same,mitochondrial superoxide,time after LPS: 2 h,1.45 ± 0.037
same,mitochondrial superoxide,time after LPS: 4 h,1.49 ± 0.03
COc1cc2/c(=N/c3ccc(Br)cc3F)nc[nH]c2cc1OCC1CCN(C)CC1 [Vandetanib (ZD6474)],mitochondrial superoxide,time after LPS: 1 h,1.57 ± 0.036
same,mitochondrial superoxide,time after LPS: 2 h,1.63 ± 0.054
same,mitochondrial superoxide,time after LPS: 4 h,1.7 ± 0.077
Cc1nc(Nc2ncc(C(=O)Nc3c(C)cccc3Cl)s2)cc(N2CCN(CCO)CC2)n1 [Dasatinib],mitochondrial superoxide,time after LPS: 1 h,1.51 ± 0.022
same,mitochondrial superoxide,time after LPS: 2 h,1.61 ± 0.069
same,mitochondrial superoxide,time after LPS: 4 h,1.85 ± 0.068
COc1cc2ncnc(Nc3ccc(Cl)cc3F)c2cc1OC,mitochondrial superoxide,time after LPS: 1 h,1.12 ± 0.029
same,mitochondrial superoxide,time after LPS: 2 h,1.24 ± 0.037
same,mitochondrial superoxide,time after LPS: 4 h,1.271 ± 0.0046
